Assay results published in the supplement of paper PMC10127200.
Counter-ions that a name gives are not always drawn.

How the values were obtained:
Experiment in all cases: Euclidean distance of Cell Painting phenotypic profile (signed KS, 77 features) to DMSO centroid (dimensionless distance); 5 or 10 uM (library dependent); higher = stronger phenotypic change vs DMSO (phenoactivity)
Details in all cases: 48 h
786-O = tested on: 786-O
How it was run: (§1)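 Phenoactivity is computed as Euclidean distance to the median vehicle profile. The profiles, drawn from 77 Harmony features scored as signed Kolmogorov-Smirnov statistics versus same-plate vehicle wells, were corrected for plate position, correlation-weighted and replicate-averaged at the top dose. Stained cells were imaged confocally at 20X (9 fields/well) after 48 h with library compounds at 10 or 5 uM, 0.1% DMSO final, in five cancer lines and a healthy fibroblast line.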

A549 = tested on: A549
How it was run: as §1

DU145 = tested on: DU145
How it was run: as §1

FB = tested on: FB
How it was run: as §1

HEPG2 = tested on: HEPG2
How it was run: as §1

OVCAR4 = tested on: OVCAR4
How it was run: as §1

SMILES	Euclidean distance (786-O)	Euclidean distance (A549)	Euclidean distance (DU145)	Euclidean distance (FB)	Euclidean distance (HEPG2)	Euclidean distance (OVCAR4)
CCCC1O[C@@H]2C[C@H]3[C@@H]4CCC5=CC(=O)C=C[C@]5(C)[C@H]4[C@@H](O)C[C@]3(C)[C@]2(C(=O)CO)O1 (stereo partly drawn) [Budesonide]	3.14	1.89	2.06	3.49	2.09	2.47
Cc1nccn1CC1CCc2c(c3ccccc3n2C)C1=O (stereo not drawn) [Ondansetron HCl]	1.31	1.62	1.01	1.16	0.865	0.943
CC(C)c1nc(N(C)S(C)(=O)=O)nc(-c2ccc(F)cc2)c1/C=C/[C@@H](O)C[C@@H](O)CC(=O)O [Rosuvastatin Calcium]	0.535	0.682	2.17	1.71	1.03	0.889
O=C(Nc1ccncc1)c1cc([N+](=O)[O-])ccc1Cl	1.2	0.794	2.19	0.879	1.09	2.04
O=C1NCC2(CCN(CCc3ccccc3)CC2)O1 [Fenspiride HCl]	0.914	1.2	1.2	1.2	1.08	1.26
CN(C)c1nc(N(C)C)nc(N(C)C)n1 [Altretamine]	1.11	0.902	0.807	1.32	0.597	0.929
CCNC(=O)c1noc(-c2cc(C(C)C)c(O)cc2O)c1-c1ccc(CN2CCOCC2)cc1	2.96	2.83	3.5	2.77	3.91	2.67
c1ccc2c(Oc3nc(Nc4ccc(N5CCOCC5)cc4)c4ncn(C5CCCCC5)c4n3)cccc2c1 [Purmorphamine]	1.93	1.81	0.922	0.758	1.17	1.94
Cc1cc(Nc2cc(N3CCN(C)CC3)nc(Sc3ccc(NC(=O)C4CC4)cc3)n2)n[nH]1 [VX-680 (Tozasertib. MK-0457)]	2.67	3.95	3.26	3.01	1.92	2.98
CNCC(=O)O [Sarcosine]	1.77	0.92	1.05	1.13	0.831	1.75
CC(C)CN(C[C@@H](O)[C@H](Cc1ccccc1)NC(=O)O[C@H]1CO[C@H]2OCC[C@H]21)S(=O)(=O)c1ccc(N)cc1 [Darunavir Ethanolate]	0.575	0.867	1.31	0.84	0.355	0.797
O=c1ccn(C2OC(COP(=O)(O)O)C(O)C2O)c(=O)[nH]1 (stereo not drawn) [Uridine 5'-monophosphate]	1.18	1.21	1.33	1.3	1.01	1.23
COc1cc(Nc2ncc(F)c(Nc3ccc4c(n3)NC(=O)C(C)(C)O4)n2)cc(OC)c1OC	1.65	3.73	2.9	3.35	1.78	2.24
CNCc1cc(-c2ccccc2F)n(S(=O)(=O)c2cccnc2)c1 [Vonoprazan Fumarate (TAK-438)]	0.884	0.5	0.972	1.23	0.474	0.89
CN(C)[C@@H](CCOc1cccc2ccccc12)c1ccccc1 [Dapoxetine HCl]	1.49	0.787	2.96	1.26	1.1	1.26
CN1CCN(c2ccc3nc(-c4c(N)c5c(F)cccc5[nH]c4=O)[nH]c3c2)CC1 [Dovitinib (TKI-258) Dilactic Acid]	2.81	3.4	2.01	4.28	0.932	1.96
C[C@]1(O)C[C@@H](c2nc(-c3ccc4ccc(-c5ccccc5)nc4c3)c3c(N)nccn32)C1 [OSI-906 (Linsitinib)]	1.12	1.34	0.877	1.19	1.12	1.27
COc1cccc2c1C(=O)c1c(O)c3c(c(O)c1C2=O)C[C@@](O)(C(C)=O)C[C@@H]3O[C@H]1C[C@H](N)[C@H](O)[C@H](C)O1 [Daunorubicin HCl]	5.05	5.5	5.6	4.91	4.88	5.41
Cc1ccc([N+](=O)[O-])cc1S(=O)(=O)N(C)/N=C/c1cnc2ccc(Br)cn12	3.41	4.67	2.87	2.69	2.06	4.4
CNC(=O)c1cccc(-c2ccc3c(N4CCOC[C@@H]4C)nc(N4CCOC[C@@H]4C)nc3n2)c1	4	3.14	2.52	4.98	4.09	4.15
CC(C)(C)CC(C)(C)c1ccc(OCCOCC[N+](C)(C)Cc2ccccc2)cc1 [Benzethonium Chloride]	3.02	2.7	2.15	1.82	2.43	2.37
O=C(O)CCn1c2c(c3ccccc31)C[C@H](NS(=O)(=O)c1ccc(F)cc1)CC2 [Ramatroban]	0.593	0.487	0.969	0.538	1.42	0.778
Cc1[nH]c(=O)c(C#N)cc1-c1ccncc1 [Milrinone]	0.957	0.855	0.761	0.918	0.762	0.888
N#Cc1cc(CN2CCC(Nc3ncnc4sc(Cl)cc34)CC2)ccc1F	0.974	1.39	1.03	1.19	1.15	1.37

SMILES	Euclidean distance (786-O)	Euclidean distance (A549)	Euclidean distance (DU145)	Euclidean distance (FB)	Euclidean distance (HEPG2)	Euclidean distance (OVCAR4)
CC(C)[N+](C)(CCOC(=O)C1c2ccccc2Oc2ccccc21)C(C)C [Propantheline bromide]	0.803	0.839	0.798	0.725	0.423	0.718
CCC[C@H](NC(=O)/C(C#N)=C/c1cccc(Br)n1)c1ccccc1 [Degrasyn (WP1130)]	5.15	4.08	4.95	2.59	1.66	4.93
Cc1ncc([N+](=O)[O-])n1C [Dimetridazole]	1.08	0.82	1.15	0.783	0.672	0.957
COc1ccc(NS(=O)(=O)c2ccc(N)cc2)nn1 [Sulfamethoxypyridazine]	0.978	0.771	1.02	1.64	0.55	1.05
Cc1ncc([N+](=O)[O-])n1CCOC(=O)c1ccccc1 [Metronidazole Benzoate]	0.984	1.41	0.885	1.58	0.486	0.922
CCOc1ccc(Cc2cc([C@@H]3O[C@H](SC)[C@@H](O)[C@H](O)[C@H]3O)ccc2Cl)cc1 [Sotagliflozin (LX4211)]	1.32	1.07	1.9	0.889	0.553	0.781
O=c1ccc2ccc(O)c(O)c2o1 [Daphnetin]	1.49	0.859	0.975	1.15	1.18	0.972
C=C(C)[C@@H]1CC[C@]2(CO)CC[C@]3(C)[C@H](CC[C@@H]4[C@@]5(C)CC[C@H](O)C(C)(C)[C@@H]5CC[C@]43C)[C@@H]12 [Betulin]	1.24	0.846	1.07	1.2	0.765	1.1
O=C(/C=C/c1ccc(CN(CCO)CCc2c[nH]c3ccccc23)cc1)NO [LAQ824 (Dacinostat)]	2.61	4.89	4.56	3.59	4.12	3.09
COc1ccc(Cl)cc1NC(=O)Nc1cc(C)nc2ccccc12	1.14	1.85	1.06	1.02	0.631	1.47
COCCc1ccc(OCC(O)CNC(C)C)cc1 (stereo not drawn) [Metoprolol Tartrate]	0.573	0.762	0.69	0.67	0.507	0.885
CNC(=O)CN1CCC(Oc2cc3c(Nc4cccc(Cl)c4F)ncnc3cc2OC)CC1 [Sapitinib (AZD8931)]	1.67	3.03	2.21	2.79	1.18	3.03
O=C(OCCOCCO)c1ccccc1Nc1cccc(C(F)(F)F)c1 [Etofenamate]	0.974	0.683	1.59	1.79	0.744	0.722
O=[N+]([O-])c1cncn1CCN1CCOCC1 [Nimorazole]	0.827	0.551	1.21	0.76	1.18	0.937
O=C(c1ccc(NS(=O)(=O)c2cccc3cccnc23)cc1)N1CCN(CC2CC2)CC1 [Mitapivat]	1.26	0.913	1.1	1.04	1.09	1.47
CC/C=C\C/C=C\C/C=C\C/C=C\C/C=C\C/C=C\CCC(=O)O [Docosahexaenoic Acid]	1.08	0.581	0.837	1.06	0.766	1.1
Cc1ccc(S(=O)(=O)n2c(N)nc3ccccc32)cc1 [ML130 (Nodinitib-1)]	0.771	1.13	0.862	0.77	1.18	0.774
Oc1ccc(-c2nc(-c3ccc(F)cc3)c(-c3ccncc3)[nH]2)cc1	1.58	0.841	1.39	1.38	2.99	2.17
O=C(Nc1ccccc1)N1CCN(c2nc(-c3ccccc3)ns2)CC1	0.718	0.932	0.9	1.03	1.34	1.08
COc1cc(Nc2c(C#N)cnc3cc(OCCCN4CCN(C)CC4)c(OC)cc23)c(Cl)cc1Cl [Bosutinib (SKI-606)]	3.85	3.56	2.93	3.66	3.22	4.14
Cc1cccc(-c2[nH]c(CNc3ccccc3F)nc2-c2ccc3ncnn3c2)n1 [Vactosertib ?(TEW-7197)]	1.71	1.61	1.41	1.83	1.26	1.5
O=C1CC2(CCCC2)CC(=O)N1CCCCN1CCN(c2ncccn2)CC1 [Buspirone HCl]	0.547	0.965	0.869	0.994	0.61	1.32
C[C@@H]1C[C@H]2[C@@H]3CCC4=CC(=O)C=C[C@]4(C)[C@@]3(F)[C@@H](O)C[C@]2(C)[C@@]1(O)C(=O)CO [Dexamethasone (DHAP)]	1.45	2.32	2.14	1.75	0.718	1.86
Cc1ccc2c(c1)C(=O)C1(O)CCN(c3ccccc3)C1=N2 (single isomer, unassigned; (-)) [(-)-Blebbistatin]	1.29	1.46	1.36	1.03	1.13	1.46
